In PubChem BioAssay (NCI) one finds growth data, which are given here for 38 compounds.

This is part of a sample that, as a whole, favours compounds with a hit. Of some 83,000 tested, about 20% had one in any assay.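 The test compound was applied at a single concentration to cells in 96-well plates for 48 hours, and percent growth was recorded.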 Values without a mark were called inactive. Calls of active or inactive are those of the source. The calls were made as follows: active = growth percent below 10; inactive = the rest.

In one assay the test system is NCI-H23 lung. Nature of the assay: NCI-60 one-dose screen, 48 h (100 = growth as untreated, 0 = no growth, -100 = all killed). The note with it: 10 µM unless noted.
`O=c1nc(Nc2cccc(Cl)c2)oc2cc(Cl)oc(=O)c12`: the growth was 64.5%.
Still for that read-out and setting: in the case of `C/C(O)=C(/C=N\C(=S)Nc1ccc(S(=O)(=O)Nc2nccs2)cc1)C(=O)Nc1ccccc1C` it was 94.6%; in that of `CC(O)C(F)(F)C(F)(F)C(F)(F)F` (stereo not given), 111%; in that of `CCOP(=O)(NC(c1ccccc1)c1ccccc1)OCC`, 108%.
Still for that read-out and setting: the same measure for `CC(=O)OCC1OC(n2cnc3c(=S)nc(N)[nH]c32)C(OC(C)=O)C1OC(C)=O` (stereo not given): 88.3%; for `CCCCn1cnc2c(=O)[nH]cnc21`: 106%.
For `O=C(NCc1ccccc1)/C(=C/c1ccccc1)NC(=O)c1ccccc1`, the growth is 104%.
Still for that read-out and setting: the same measure for `O=CNCCc1ccccc1`: 102%.
Same read-out and setting: in the case of `COC1OC(C(COC(C)=O)OC(C)=O)C(OC(C)=O)C(OC(C)=O)C1OC(C)=O` (stereo not given) it was 112%; in that of `O=S(Cc1ccccc1)/C(=C/NC(=S)Nc1cc(Cl)ccc1Cl)c1ccccc1` (stereo not given), 97.1%.
The same measure, in the same setting: in the case of `Cc1c(Cl)cccc1N=C=S` it was 85%; in that of `CC(=O)C1C(=O)C(=O)N(c2cccc([N+](=O)[O-])c2)C1=O` (stereo not given), 99%; in that of `CCOc1ccc2c(c1)c(C)cc(C)[n+]2CC`, 43.5%.
In the case of `S=CN1CCCCC1`, the growth is 105%.
Same read-out and setting: in the case of `Cc1nc(C)c(C(=O)O)cc1C(=O)O` it was 101%; in that of `Cc1cc(CC(=O)NCCO)n(CCO)c(=O)c1`, 101%.
On the same count and under the same terms, the same measure for `NC(CSSCC(N)C(=O)O)C(=O)O` (stereo not given): 20.2%; for `C/C(O)=C(/C=N/C(=S)Nc1ccccc1)C(=O)Nc1ccccc1C`: 103%; for `CC(C)(C)[Si](C)(C)OCC1OC(n2cnc3c(N)ncnc32)CC1OS(C)(=O)=O` (stereo not given): 106%.
On to `NNC(=O)N/N=C1\C(=O)N(c2nccs2)C(=O)C(=O)C1c1nc2ccccc2s1` (stereo not given), for which the growth was 95.6%.
`C(=C\c1ccncc1)/c1ccncc1`: the growth was 98.7%.
Same read-out and setting: in the case of `CC(=O)NCNC(C)=O` it was 113%.

A further assay relates to NCI-H226 lung. The description is as above. The note with it: 10 µM unless noted.
For the compound `O=C(c1cccc(C(=O)c2ccc3c4c(cccc24)C(=O)N(c2ccccc2)C3=O)c1)c1ccc2c3c(cccc13)C(=O)N(c1ccccc1)C2=O`, the growth was 78.6%.
Same read-out and setting: in the case of `Cc1ccc[n+](CCC(N)=O)c1` it was 99.6%.
On the same count and under the same terms, the same measure for `Cc1ccc2nc(N)nnc2c1`: 103%; for `CCOc1ccncc1[N+](=O)[O-]`: 102%; for `Oc1cc(O)c2c(c1)O[C@H](c1ccc(O)c(O)c1)[C@@H](O)C2`: 96.6%.
Still for that read-out and setting: in the case of `Cn1c(=O)c2nc3c(=O)n(C)c(=O)n(C)c3nc2n(C)c1=O` it was 107%; in that of `C=CCOc1ccc(Cl)cc1Cl`, 104%.
Regarding `CCOC(=O)/C(O)=C(\C=N\C(=S)Nc1ccc(Cl)c(Cl)c1)C(=O)OCC`, the growth is 75.2%.
For `CCOc1ccc(NC(=S)N2CCC(CCCC3CCN(C(=S)Nc4ccc(OCC)cc4)CC3)CC2)cc1`, the growth was 77.1%.
The same measure, in the same setting: the same measure for `Clc1ccc(C(SCc2ccccc2)SCc2ccccc2)cc1`: 86.3%; for `CC(=O)C1C(=O)C(=O)N(c2ccc(Cl)c(Cl)c2)C1=O` (stereo not given): 106%.
On the same count and under the same terms, in the case of `Cc1cc(Cl)cc(Cc2cc(Cl)cc(C)c2O)c1O` it was 92.3%; in that of `c1ccc(Oc2c3ccccc3nc3ccccc23)cc1`, 47.9%.
Same read-out and setting: the same measure for `O=[N+]([O-])c1ccc2[nH]c(=S)n(/C=C(/c3ccc(Cl)cc3Cl)S(=O)(=O)Cc3ccc(Cl)cc3Cl)c2c1`: 106%; for `N#C/C(=C\c1ccc(C#N)cc1)C(=O)c1ccccc1`: 95.5%.
On to `COc1cc(OC)c(NC(=O)C(Sc2nc(C)cc(C)c2C#N)c2ccccc2)cc1Cl` (stereo not given), for which the growth was 102%.
Same read-out and setting: in the case of `O=c1nc(Nc2cccc(Cl)c2)oc2cc(Cl)oc(=O)c12` it was 94.9%.
Turning to `C/C(O)=C(/C=N\C(=S)Nc1ccc(S(=O)(=O)Nc2nccs2)cc1)C(=O)Nc1ccccc1C`, the growth was 73.2%.
On the same count and under the same terms, the same measure for `CC(O)C(F)(F)C(F)(F)C(F)(F)F` (stereo not given): 102%; for `CCOP(=O)(NC(c1ccccc1)c1ccccc1)OCC`: 103%; for `CC(=O)OCC1OC(n2cnc3c(=S)nc(N)[nH]c32)C(OC(C)=O)C1OC(C)=O` (stereo not given): 68.2%.
On the same count and under the same terms, in the case of `CCCCn1cnc2c(=O)[nH]cnc21` it was 107%; in that of `O=C(NCc1ccccc1)/C(=C/c1ccccc1)NC(=O)c1ccccc1`, 98%.
Regarding `O=CNCCc1ccccc1`, the growth was 98.9%.
Still for that read-out and setting: the same measure for `COC1OC(C(COC(C)=O)OC(C)=O)C(OC(C)=O)C(OC(C)=O)C1OC(C)=O` (stereo not given): 99.4%; for `O=S(Cc1ccccc1)/C(=C/NC(=S)Nc1cc(Cl)ccc1Cl)c1ccccc1` (stereo not given): 101%.
The same measure, in the same setting: in the case of `Cc1c(Cl)cccc1N=C=S` it was 101%; in that of `CC(=O)C1C(=O)C(=O)N(c2cccc([N+](=O)[O-])c2)C1=O` (stereo not given), 92.3%; in that of `CCOc1ccc2c(c1)c(C)cc(C)[n+]2CC`, 82.8%.
Still for that read-out and setting: the same measure for `S=CN1CCCCC1`: 98.1%; for `Cc1nc(C)c(C(=O)O)cc1C(=O)O`: 110%; for `Cc1cc(CC(=O)NCCO)n(CCO)c(=O)c1`: 105%.
For `NC(CSSCC(N)C(=O)O)C(=O)O` (stereo not given), the growth was -9.33% (active).
On the same count and under the same terms, in the case of `C/C(O)=C(/C=N/C(=S)Nc1ccccc1)C(=O)Nc1ccccc1C` it was 95.8%; in that of `CC(C)(C)[Si](C)(C)OCC1OC(n2cnc3c(N)ncnc32)CC1OS(C)(=O)=O` (stereo not given), 101%.
On the same count and under the same terms, in the case of `NNC(=O)N/N=C1\C(=O)N(c2nccs2)C(=O)C(=O)C1c1nc2ccccc2s1` (stereo not given) it was 89.1%.
Turning to `C(=C\c1ccncc1)/c1ccncc1`, the growth was 96.4%.
On the same count and under the same terms, the same measure for `CC(=O)NCNC(C)=O`: 99.8%.
